Among the data in PubChem BioAssay (EPA / NIEHS) are AC50 and outcome values, retold here.

Read-out in assay [1]: Pyruvate Dehydrogenase Kinase 4 (PDK4), PDK4 (gene 5166)
Description: LTEA_HepaRG_PDK4: Life Technologies and Expression Analysis (LTEA) Assay for Pyruvate Dehydrogenase Kinase 4 (PDK4) using HepaRG (AID 2283525). The note with it: mRNA level, 48 h; actives raise or lower the signal. The method in brief:
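Readout is qRT-PCR of PDK4 transcript, normalized to three housekeeping genes, with bidirectional fitting against 0.5% DMSO vehicle. Differentiated HepaRG cells were treated 48 h in serum-free induction medium, duplicate wells, eight-point half-log series topping at 100 uM.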

Read-out in assay [2]: NAD(P)H dehydrogenase [quinone] 1 (NQO1), NQO1 (gene 1728)
Description: LTEA_HepaRG_NQO1: Life Technologies and Expression Analysis (LTEA) Assay for NAD(P)H dehydrogenase [quinone] 1 (NQO1) using HepaRG (AID 2283526). The note with it: mRNA level, 48 h; actives raise or lower the signal. The method in brief:
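Transcript induction or suppression is quantified by qRT-PCR in human HepaRG liver cells dosed for 48 hours. Eight half-log concentrations topping at 100 uM are used, with 0.5% DMSO as vehicle and baseline.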

Read-out in assay [3]: succinate dehydrogenase complex iron sulfur subunit B (SDHB), SDHB (gene 6390)
In words: LTEA_HepaRG_SDHB: Life Technologies and Expression Analysis (LTEA) Assay for succinate dehydrogenase complex iron sulfur subunit B (SDHB) using HepaRG (AID 2283528). The note with it: mRNA level, 48 h; actives raise or lower the signal. In outline: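 Readout is SDHB transcript level by qRT-PCR, normalised to three housekeeping genes and fitted bidirectionally against 0.5% DMSO vehicle. Human HepaRG cells were treated for 48 h at up to 100 uM.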

Read-out in assay [4]: Signal transducer and activator of transcription 3 (Homo sapiens) (UniProt P40763)
In words: LTEA_HepaRG_STAT3: Life Technologies and Expression Analysis (LTEA) Assay for Signal transducer and activator of transcription (STAT3) using HepaRG (AID 2283529). To be noted: mRNA level, 48 h; actives raise or lower the signal. In outline: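 STAT3 transcript quantified by qRT-PCR against three housekeeping genes (ACTB, GAPDH, POLR2A), fitted both directions relative to DMSO. HepaRG cultures exposed 48 h to eight half-log concentrations, top 100 uM, 0.5% DMSO, serum-free induction medium.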

Read-out in assay [5]: solute carrier (SLCO1B1), SLCO1B1 (gene 10599)
Description: LTEA_HepaRG_SLCO1B1: Life Technologies and Expression Analysis (LTEA) Assay for solute carrier (SLCO1B1) using HepaRG (AID 2283530). To be noted: mRNA level, 48 h; actives raise or lower the signal. The method in brief:
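Human HepaRG cultures treated for 48 h with an eight-concentration half-log series topping at 100 uM; SLCO1B1 measured by qRT-PCR and fitted bidirectionally relative to DMSO.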

Read-out in assay [6]: sulfotransferase 2A1 (SULT2A1), SULT2A1 (gene 6822)
In words: LTEA_HepaRG_SULT2A1: Life Technologies and Expression Analysis (LTEA) Assay for sulfotransferase 2A1 (SULT2A1) using HepaRG (AID 2283531). To be noted: mRNA level, 48 h; actives raise or lower the signal. The method in brief: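 Gene-expression endpoint in a human liver cell line: SULT2A1 mRNA change after 48 h chemical treatment, curves fitted in both directions relative to 0.5% DMSO vehicle. Concentrations spanned eight half-log steps from 100 uM.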

Read-out in assay [7]: Transforming Growth Factor (TGFA), TGFA (gene 7039)
In words: LTEA_HepaRG_TGFA: Life Technologies and Expression Analysis (LTEA) Assay for Transforming Growth Factor (TGFA) using HepaRG (AID 2283532). To be noted: mRNA level, 48 h; actives raise or lower the signal. The method in brief: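 TGFA transcript quantified by qRT-PCR (Fluidigm arrays) against three housekeeping genes, after 48 hours chemical treatment of HepaRG cells. Top concentration 100 uM with half-log dilutions, 8 points, duplicates, 0.5% DMSO.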

Read-out in assay [8]: Transforming Growth Factor (TGFB1), TGFB1 (gene 7040)
Description: LTEA_HepaRG_TGFB1: Life Technologies and Expression Analysis (LTEA) Assay for Transforming Growth Factor (TGFB1) Transporter using HepaRG (AID 2283533). To be noted: mRNA level, 48 h; actives raise or lower the signal. The method in brief: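 Eight-point concentration-response (max 100 uM, half-log) in HepaRG under serum-free induction conditions, 48 h. TGFB1 mRNA by qRT-PCR, housekeeping-normalized.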

Read-out in another assay: TIMP1, TIMP1 (gene 7076)
Description: LTEA_HepaRG_TIMP1: Life Technologies and Expression Analysis (LTEA) Assay for TIMP1 using HepaRG (AID 2283534). To be noted: mRNA level, 48 h; actives raise or lower the signal. The method in brief:
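TIMP1 induction or repression in HepaRG cells after 48 h chemical exposure (eight concentrations, highest 100 uM), assessed by normalized qRT-PCR with bidirectional fitting to DMSO controls.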

Read-out in assay [9]: Tumor necrosis factor receptor 1 (TNFRSF1A), TNFRSF1A (gene 7132)
Description: LTEA_HepaRG_TNFRSF1A: Life Technologies and Expression Analysis (LTEA) Assay for Tumor necrosis factor receptor 1 (TNFRSF1A) using HepaRG (AID 2283535). The note with it: mRNA level, 48 h; actives raise or lower the signal. The method in brief:
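Assay uses 48 h chemical treatment of differentiated HepaRG monolayers, tested in duplicate at eight concentrations from 100 uM downward in 0.5% DMSO. mRNA is normalized to ACTB, GAPDH and POLR2A, with induction or suppression fitted relative to vehicle.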

Read-out in assay [10]: Thyroid Hormone Responsive (THRSP), THRSP (gene 7069)
Description: LTEA_HepaRG_THRSP: Life Technologies and Expression Analysis (LTEA) Assay for Thyroid Hormone Responsive (THRSP) using HepaRG (AID 2283536). The note with it: mRNA level, 48 h; actives raise or lower the signal. In outline: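 THRSP transcript quantified by Fluidigm qRT-PCR against three housekeeping genes after 48 h chemical exposure of HepaRG cells in serum-free induction medium; eight-point half-log series, top 100 uM, 0.5% DMSO vehicle, duplicate wells.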

Read-out in assay [11]: Cellular tumor antigen p53 (Homo sapiens) (UniProt P04637)
In words: LTEA_HepaRG_TP53: Life Technologies and Expression Analysis (LTEA) Assay for Tumor Protein P53 (TP53) using HepaRG (AID 2283537). To be noted: mRNA level, 48 h; actives raise or lower the signal. The method in brief:
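Read-out is TP53 transcript level by microfluidic qRT-PCR, normalised to three housekeeping genes and fitted bidirectionally against DMSO. Human HepaRG cells received compounds for 48 h, highest concentration 100 uM.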

Read-out in assay [12]: UDP glucuronosyltransferase (UGT1A1), UGT1A1 (gene 54658)
In words: LTEA_HepaRG_UGT1A1: Life Technologies and Expression Analysis (LTEA) Assay for UDP glucuronosyltransferase (UGT1A1) using HepaRG (AID 2283538). The note with it: mRNA level, 48 h; actives raise or lower the signal. In outline: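 Cells are plated, cultured 48 h, switched to serum-free induction medium, then dosed 48 h at eight concentrations (max 100 uM, 0.5% DMSO). RNA is isolated and UGT1A1 expression measured by qRT-PCR; changes versus DMSO are fitted in both directions.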

Read-out in assay [13]: UDP glucuronosyltransferase (UGT1A6), UGT1A6 (gene 54578)
Description: LTEA_HepaRG_UGT1A6: Life Technologies and Expression Analysis (LTEA) Assay for UDP glucuronosyltransferase (UGT1A6) using HepaRG (AID 2283539). To be noted: mRNA level, 48 h; actives raise or lower the signal. The method in brief: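 Measures mRNA change in HepaRG hepatic cells exposed 48 h to chemicals (eight-point, maximum 100 uM, 0.5% DMSO vehicle) in serum-free induction medium. Expression normalized to endogenous controls; DMSO served as negative control and baseline.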

Read-out in assay [14]: X-box binding protein 1 (XBP1), XBP1 (gene 7494)
In words: LTEA_HepaRG_XBP1: Life Technologies and Expression Analysis (LTEA) Assay for X-box binding protein 1 (XBP1) using HepaRG (AID 2283540). The note with it: mRNA level, 48 h; actives raise or lower the signal. The method in brief:
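Eight concentrations (half-log, highest 100 uM, 0.5% DMSO) tested in duplicate on HepaRG cells over 48 h in serum-free induction medium; qRT-PCR of XBP1 normalised to ACTB, GAPDH, POLR2A.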

Assay [15] in a line: LTEA_HepaRG_LDH_cytotoxicity: Cytotoxicity Assessment in the Life Technologies and Expression Analysis (LTEA) Assay (AID 2283563; active = hit-call score of the fitted dose curve at least 0.9, where 1 is the maximum;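 for AC50: LDH activity released into spent culture medium as a marker of cell death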). The method in brief: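 Spent-medium LDH after 48 h chemical exposure of HepaRG cells in serum-free induction medium; eight concentrations, half-log dilutions from 100 uM, duplicate wells, fitted upward relative to 0.5% DMSO.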
Assay [16] is described as follows: ATG_XTT_Cytotoxicity: Cytotoxicity Assessment in the Attagene TRANS-FACTORIAL HepG2 Assay (AID 2283584; active = hit-call score of the fitted dose curve at least 0.9, where 1 is the maximum;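 for AC50: XTT signal for cell number as viability in transfected HepG2 cells; cells exposed to compound for 24 h before reading; active means loss of viability signal versus DMSO baseline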). The method in brief: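 24 h chemical exposure of reporter-transfected HepG2; XTT signal loss vs DMSO indicates cytotoxicity.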
Read-out in assay [17]: Nuclear factor erythroid 2-related factor 2 (Homo sapiens) (UniProt Q16236)
In words: LTEA_HepaRG_NFE2L2: Life Technologies and Expression Analysis (LTEA) Assay for Nuclear factor erythroid 2-related factor 2 (NFE2L2) Transcription Factor using HepaRG (AID 2283527). The note with it: mRNA level, 48 h; actives raise or lower the signal. In outline:
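NFE2L2 transcript level was read by qRT-PCR (housekeeping ACTB/GAPDH/POLR2A normalisation) after 48 h chemical treatment of HepaRG in serum-free induction medium. Duplicate 8-point half-log curves, top 100 uM, 0.5% DMSO vehicle; up- or down-regulation fitted against vehicle.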

The target of assay [18] is Cellular tumor antigen p53 (Homo sapiens) (UniProt P04637). Description: TOX21_p53_BLA_p2_ratio: Tox21 HCT-116 p53 Agonism Beta-lactamase Assay, Ratio, Phase 2 (AID 2283592; active = hit-call score of the fitted dose curve at least 0.9, where 1 is the maximum). The method in brief:
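DMSO-normalized, positive-direction endpoint derived from the 460 nm/530 nm FRET ratio in HCT116 p53 beta-lactamase reporter cells exposed 16 h at 37C and loaded with CCF4-AM for 2 h.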

Assay [19] is described as follows: TOX21_p53_BLA_p2_viability: Viability Assessment in the Tox21 HCT-116 p53 Agonism Beta-lactamase Assay, Phase 2 (AID 2283591; active = hit-call score of the fitted dose curve at least 0.9, where 1 is the maximum;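 note: compound exposure lasted 16 h at 37 °C; actives lower the ATP signal meaning cytotoxicity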). The method in brief: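 Cytotoxicity readout: CellTiter-Glo ATP luminescence, 30 min at room temperature, after the beta-lactamase read. Cells were HCT116 exposed 16 h at 37C to compounds pin-transferred at 217-fold dilution from DMSO stocks.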

Each structure is given as a SMILES string. Inconclusive results are not listed. Calls of active or inactive are those of the source. Rule for the calls, unless noted: active = hit-call score of the fitted dose curve at least 0.9, where 1 is the maximum; inactive = score below 0.9.

Chain of Cellular tumor antigen p53 (Homo sapiens) (P04637 whole entry, looked up): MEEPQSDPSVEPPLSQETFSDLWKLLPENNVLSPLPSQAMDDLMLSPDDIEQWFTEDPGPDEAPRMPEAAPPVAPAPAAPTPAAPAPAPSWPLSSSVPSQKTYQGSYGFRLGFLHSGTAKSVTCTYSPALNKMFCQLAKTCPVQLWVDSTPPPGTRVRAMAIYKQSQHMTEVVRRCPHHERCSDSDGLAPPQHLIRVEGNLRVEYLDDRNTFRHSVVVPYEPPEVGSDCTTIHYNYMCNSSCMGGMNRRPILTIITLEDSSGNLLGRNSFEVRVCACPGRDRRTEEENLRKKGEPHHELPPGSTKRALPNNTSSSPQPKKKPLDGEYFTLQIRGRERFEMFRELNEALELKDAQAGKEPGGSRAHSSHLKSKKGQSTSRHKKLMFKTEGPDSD
Chain of Signal transducer and activator of transcription 3 (Homo sapiens) (P40763 whole entry, looked up): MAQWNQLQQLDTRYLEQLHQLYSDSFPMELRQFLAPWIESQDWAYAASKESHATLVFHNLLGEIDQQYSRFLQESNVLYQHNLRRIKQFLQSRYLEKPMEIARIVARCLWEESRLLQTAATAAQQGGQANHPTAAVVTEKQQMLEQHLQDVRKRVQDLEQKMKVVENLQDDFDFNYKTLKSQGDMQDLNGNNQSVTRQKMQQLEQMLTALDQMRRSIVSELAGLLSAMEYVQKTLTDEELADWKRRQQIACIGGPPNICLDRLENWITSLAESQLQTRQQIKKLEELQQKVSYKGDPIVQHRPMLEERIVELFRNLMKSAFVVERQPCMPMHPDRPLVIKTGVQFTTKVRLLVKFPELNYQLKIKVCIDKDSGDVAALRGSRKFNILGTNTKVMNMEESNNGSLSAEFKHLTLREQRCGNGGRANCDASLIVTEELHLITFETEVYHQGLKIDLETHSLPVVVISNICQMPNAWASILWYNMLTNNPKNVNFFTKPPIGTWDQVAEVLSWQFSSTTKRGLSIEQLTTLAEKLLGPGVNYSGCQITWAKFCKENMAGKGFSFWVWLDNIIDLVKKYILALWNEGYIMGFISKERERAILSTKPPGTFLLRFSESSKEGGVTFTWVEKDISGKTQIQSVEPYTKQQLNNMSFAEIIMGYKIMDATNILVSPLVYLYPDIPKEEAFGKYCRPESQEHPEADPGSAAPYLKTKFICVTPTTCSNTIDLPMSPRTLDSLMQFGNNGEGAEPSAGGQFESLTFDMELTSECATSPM
Chain of Nuclear factor erythroid 2-related factor 2 (Homo sapiens) (Q16236 whole entry, looked up): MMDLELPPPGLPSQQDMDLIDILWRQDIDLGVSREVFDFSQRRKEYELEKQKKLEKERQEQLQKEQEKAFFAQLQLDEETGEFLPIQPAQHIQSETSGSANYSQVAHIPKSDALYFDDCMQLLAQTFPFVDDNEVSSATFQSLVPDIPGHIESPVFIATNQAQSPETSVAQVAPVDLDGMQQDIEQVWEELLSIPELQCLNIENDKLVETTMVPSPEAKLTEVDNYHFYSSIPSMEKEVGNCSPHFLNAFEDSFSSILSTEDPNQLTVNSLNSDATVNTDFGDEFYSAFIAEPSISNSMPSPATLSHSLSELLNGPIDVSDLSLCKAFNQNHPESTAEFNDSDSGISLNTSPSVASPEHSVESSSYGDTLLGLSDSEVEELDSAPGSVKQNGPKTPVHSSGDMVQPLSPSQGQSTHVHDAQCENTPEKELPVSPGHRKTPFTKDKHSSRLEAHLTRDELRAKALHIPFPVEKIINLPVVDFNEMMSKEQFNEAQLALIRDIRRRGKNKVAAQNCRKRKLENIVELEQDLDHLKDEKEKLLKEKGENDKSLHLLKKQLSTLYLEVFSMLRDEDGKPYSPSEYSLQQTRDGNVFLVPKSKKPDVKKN

Broadly, the AC50 is the midpoint of the concentration-response curve, whichever way the signal moves. `CCCCCCCCCCCCc1ccccc1S(=O)(=O)O`: the AC50 in assay [1] is 10.8 µM (active); in [5], 79.6 µM (active); in assay [6], 83.4 µM (active); in assay [7], 32.5 µM (active); in assay [10], 5.53 µM (active); in [11], 58.1 µM (active). Also, the AC50 in assay [12] is 12 µM (active); in assay [15], 77.7 µM (active); in [16], 156 µM (active). Moreover, the outcome was “inactive” in [2]; “inactive” in assay [3]; “inactive” in assay [4]; “inactive” in assay [8]; “inactive” with TIMP1, TIMP1 (gene 7076); “inactive” in assay [9]. Further, the result in assay [13] and in assay [14] was inactive.
Consider `COc1ccc([N+](=O)[O-])cc1N`, for which the result in assay [1], in [2], in [17], in [3], in [4] and in [5] was inactive. The outcome in assay [6] is “inactive”; in assay [7] it was “inactive”; in assay [8], “inactive”; with TIMP1, TIMP1 (gene 7076), “inactive”; in [9] it was “inactive”; in assay [11], “inactive”. The outcome in assay [13], in assay [14], in [15], in assay [16] and in [18] was inactive. Besides, the AC50 in [10] is 9.92 µM (active); in [12], 50 µM (active).
Take `OC1CCC(C2CCCCC2)CC1` (stereo unspecified): the compound was classed as inactive in [1], in assay [2], in [17], in assay [3], in assay [4] and in [5]. Moreover, the outcome in [6] is “inactive”; in [7], “inactive”; in [8], “inactive”; with TIMP1, TIMP1 (gene 7076), “inactive”; in assay [9] it was “inactive”; in [10], “inactive”. Further, the compound was called inactive in [11], in [12], in [13], in [14], in assay [15] and in [16]. Moreover, the outcome in assay [19] and in assay [18] was inactive.
